# Compound activity: PubChem BioAssay, The Scripps Research Institute Molecular Screening Center
# An excerpt weighted towards active compounds, which were near 3.5% of everything screened.
# FBW7 act: human FBW7 E3 ligase activation, primary screen | Q969H0 | AlphaScreen FBW7–phospho-cyclin E peptide binding, activator screen | normalized activity (activation), % at 26.1 µM | 650,000 compounds, 0.13% hits | AID 1259310; in the data active = normalized activity above about 1.9%;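 note: purified mutant Fbw7 with reduced substrate affinity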
# MITF primary: inhibitors of human MITF | AID 1259374 | inhibition, % at 2.6 µM | AlphaScreen MITF homodimerization, bead proximity signal | 650,000 compounds, 0.91% hits | O75030; in the data active = inhibition above about 50%
# Target sequence (O75030 whole entry, looked up): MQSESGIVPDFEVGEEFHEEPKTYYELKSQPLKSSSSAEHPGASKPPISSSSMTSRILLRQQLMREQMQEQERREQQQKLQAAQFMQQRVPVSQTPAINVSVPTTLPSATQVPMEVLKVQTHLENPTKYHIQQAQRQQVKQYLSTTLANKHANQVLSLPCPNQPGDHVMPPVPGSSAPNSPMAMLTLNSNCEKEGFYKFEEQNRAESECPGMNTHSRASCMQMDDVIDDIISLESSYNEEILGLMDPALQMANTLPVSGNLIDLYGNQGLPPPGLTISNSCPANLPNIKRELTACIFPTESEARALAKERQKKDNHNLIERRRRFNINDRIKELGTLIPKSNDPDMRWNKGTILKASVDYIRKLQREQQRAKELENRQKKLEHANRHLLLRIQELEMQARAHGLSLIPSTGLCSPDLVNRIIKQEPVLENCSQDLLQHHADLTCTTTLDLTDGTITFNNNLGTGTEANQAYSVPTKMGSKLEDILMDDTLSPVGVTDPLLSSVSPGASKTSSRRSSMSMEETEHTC
# GPR151 activ: activators of human GPR151 | Q8TDV0 | PathHunter beta-arrestin GPR151 cells, luminescence | activation, % at 11.2 µM | 650,000 compounds, 1% hits | AID 1508602; in the data active = activation above about 4.9%
# TEAD-YAP inh: TEAD-YAP interaction inhibition. HEK-TIYL cells, TEAD-Gal4/YAP UAS-luciferase luminescence. inhibition, % at 9.12 µM. 640,000 compounds, 1.4% hits. AID 1259422; in the data active = inhibition above about 32%
# Hits are given with their value; i = inactive.
SMILES,FBW7 act,MITF primary,GPR151 activ,TEAD-YAP inh
C=CCNC(=O)/C(C#N)=C/c1c(Oc2ccccc2C)nc2ccccn2c1=O,i,i,i,32.1
CC1=C(C(=O)OC(C)C)C(c2cccs2)C2=C(CC(c3cccs3)CC2=O)N1 (centres undefined),i,i,i,37
O=C(Nc1cnc2ccccc2c1)c1cccc(F)c1,i,i,i,35.5
CN(C)CCNC(=O)c1cc2c(Cl)nc3ccccc3c2s1,i,i,i,55
Cc1nc(NCc2ccccn2)c2c3c(sc2n1)CCC3,i,i,i,i
CCCNc1nc(Nc2ccncc2)nc2c1ncn2-c1ccccc1,i,i,i,43.0
CN1CCN(Cc2cn[nH]c2-c2ccc(Cl)cc2)CC1,i,i,i,i
COc1cc(Nc2nc3c(NCCc4ccc(O)cc4)ncnc3n2C(C)C)cc(OC)c1OC,i,i,i,31.9
O=C(NCCCN1CCCCC1)c1c(O)c2c([nH]c1=O)CCCC2,i,i,i,i
CCN(CC)C(=O)c1ccc2nc(NC(=O)c3ccc(OC(C)=O)cc3)sc2c1,2.0,i,i,78
COC(=O)c1ccc(N=C2SC(C(=O)Nc3ccc(C(=O)O)cc3)CC(=O)N2C)cc1 (centres undefined),i,i,i,i
S=C(NCCN1CCOCC1)Nc1cccc2cnccc12,i,i,i,i
C=CCNC(=O)c1cc(-c2ccc(O)cc2)on1,i,i,i,34
c1ccc2c(-c3csc(NC4CCCC4)n3)c[nH]c2c1,5.4,i,i,i
Clc1ccccc1CN1CCN(c2ccccn2)CC1,i,i,i,i
O=C(NCCc1ccccc1)c1cc(F)c(F)cc1Cl,i,i,i,34.5
Cc1cc(C)c2c(N)c(C(=O)NC(C)c3ccccc3)sc2n1 (centres undefined),2.3,i,i,i
CC1(C)N=C(N)N=C(N)N1c1ccc(Oc2ccc(Cl)cc2)c(Cl)c1,i,i,i,37
Cc1cc(N2CCOCC2)nc2ccc(NC(=O)c3ccncc3)cc12,i,i,i,49
Cc1nn2c(-c3ccccc3)csc2nc1=O,i,i,i,i
O=C(COc1ccccc1)Nc1c2c(nn1-c1ccc(Cl)cc1)CSC2,i,i,i,i
CC(C)C(=O)/C(=C/c1ccc(Cl)cc1Cl)n1cncn1,i,i,i,73
CCCC(=O)NCCc1cc2ccc(C)cc2[nH]c1=O,i,i,i,i
Cc1ccc(-c2ncn(-c3ccc(Nc4ncc5cccc(-c6ccc7c(c6)OCO7)c5n4)cc3)n2)cn1,i,i,i,i
CCOC(=O)C(C#N)C(c1ccccc1)c1ccc2c(c1)OCO2 (centres undefined),i,i,i,i
SMILES,FBW7 act,MITF primary,GPR151 activ,TEAD-YAP inh
O=c1c(Oc2ccc(F)cc2)coc2c(O)c(O)ccc12,i,82.7,i,i
Cc1ccc(-c2nnc(Cc3ccc([N+](=O)[O-])cc3)o2)cc1,i,i,i,60.9
Cc1ccc(N2CCN(c3ncnc4c3c(-c3ccccc3)cn4-c3ccc(Br)cc3)CC2C)cc1 (centres undefined),3.7,i,i,i
COC(=O)c1ccc2c(=O)n(CCN3CCOCC3)c(SCC(=O)Nc3cc(C)on3)nc2c1,i,i,i,i
CNC(=O)c1c(NC(=O)CCSc2ccccc2)sc2c1CCC(C)C2 (centres undefined),i,i,i,i
O=C(Nc1nc(-c2ccccc2)cs1)c1cc([N+](=O)[O-])ccc1Cl,i,i,i,33
CC(=O)Nc1ccc2oc(-c3ccccc3F)nc2c1,i,i,i,i
CCOC(=O)c1c(N)sc2c1CCC/C2=N\O,i,i,i,53
CC(C)(C)N1C(=O)c2ccc(C(=O)Nc3cccc(O)c3)cc2C1=O,i,i,i,89
COc1ccc(/C=N/n2c(C(F)(F)F)n[nH]c2=S)c(OC)c1,i,i,i,i
CCc1ccccc1NC(=O)CCCCCN1C(=O)c2cccc([N+](=O)[O-])c2C1=O,i,i,i,i
CCOc1ccccc1-c1cc(C(=O)N/N=C/c2cccc(OCC)c2O)[nH]n1,i,i,i,69
CCN1CC=C2C(C1)C(c1ccc(Cl)cc1)C(C#N)=C(N)C2(C#N)C#N (centres undefined),i,i,i,i
Cc1cc2nc3c(nc2cc1C)-c1ccccc1C3=O,i,i,i,33
COc1cccc(CN2CCN(Cc3cccc(OC)c3)C(CCO)C2)c1 (centres undefined),i,i,i,i
CCCN1C(=O)C(O)(CC(=O)c2ccc([N+](=O)[O-])cc2)c2cc(Br)ccc21 (centres undefined),i,i,i,50
Cc1cc(C)cc(C(=O)O/N=C(\N)c2ccccn2)c1,i,i,i,i
COC(=O)C1=CN(Cc2ccc(OC)c(OC)c2)C=C(C(=O)OC)C1c1ccc(Br)cc1,1.9,i,i,i
c1ccc(CNc2ccnc3c(-c4ccc5c(c4)OCO5)cnn23)nc1,1.9,i,i,i
COc1ccccc1/C=C/CN1CCN(Cc2ccccc2)CC1,i,i,i,i
CP(=O)(O)CN1CCCC1C(=O)O (centres undefined),i,i,i,i
O=C(Nc1nc2ccccc2s1)c1ccccc1Cl,i,i,i,81
O=C(NCCN1CCN(c2cccc(Cl)c2)CC1)Nc1ccccc1,i,i,i,i
CN(C)c1ccc(C(=O)Nc2ccccc2F)cc1,i,i,i,74.5
CNC(=S)NNC(=O)c1ccc(O)cc1,i,i,i,i
SMILES,FBW7 act,MITF primary,GPR151 activ,TEAD-YAP inh
CCOC(=O)N1CCN(C(=O)Cn2cnc3ccccc32)CC1,i,i,i,i
CCN(CC)C(=O)CSc1nc2n[nH]c(C)c2c(=N)n1-c1cccc(OC)c1,i,i,i,44
COc1ccc(CN2CCN(Cc3cccc(C)c3)CC2)c(OC)c1OC,i,i,i,i
CN(CC(O)c1ccccc1)C(=O)C1CC(Cc2ccc(F)cc2)=NO1 (centres undefined),i,i,i,i
CCOC(=O)C1CCCN(C(=O)c2cc3c(-c4cccc(OC)c4)nn(C)c3s2)C1 (centres undefined),i,i,i,38.3
CC(O)CNCCNc1ccc(C(F)(F)F)cc1[N+](=O)[O-] (centres undefined),i,i,i,i
COc1ccc(C(=O)c2ccc(OC)c(N)c2)cc1N,i,i,i,36
Cc1ccc2c(CSc3nc(N)cc(N)n3)cc(=O)oc2c1,i,i,i,i
Clc1ccc(N2CCN(Cc3ccoc3)CC2)cc1,i,i,i,i
Cc1c(Nc2ccc(/C=C3\C(=O)Nc4ccccc43)cc2)c(=O)n(-c2ccccc2)n1C,i,i,i,54
O=C1C2C3C=CC(C3)C2C(=O)N1c1ccc(Oc2ccccc2)cc1 (centres undefined),i,i,i,i
CCC(CO)Nc1ccc2ncc(-c3cccc(OC)c3)n2n1 (centres undefined),i,i,i,57
COc1cccc(C(=O)Nc2ccc(F)cc2F)c1OC,i,i,i,i
O=C(O)C1CCCCC1C(=O)Nc1nncs1 (centres undefined),i,i,i,i
CCOc1ccc(Nc2nc(-c3ccccn3)cs2)cc1,i,i,i,i
